The source of these data is the supplement of paper PMC12645437, “Orthogonal IMiD-Degron Pairs Induce Selective Protein Degradation in Cells” (ACS Chemical Biology, 2025).

The test has as its target T1, CRBN, Q96SW2.
T1 chain: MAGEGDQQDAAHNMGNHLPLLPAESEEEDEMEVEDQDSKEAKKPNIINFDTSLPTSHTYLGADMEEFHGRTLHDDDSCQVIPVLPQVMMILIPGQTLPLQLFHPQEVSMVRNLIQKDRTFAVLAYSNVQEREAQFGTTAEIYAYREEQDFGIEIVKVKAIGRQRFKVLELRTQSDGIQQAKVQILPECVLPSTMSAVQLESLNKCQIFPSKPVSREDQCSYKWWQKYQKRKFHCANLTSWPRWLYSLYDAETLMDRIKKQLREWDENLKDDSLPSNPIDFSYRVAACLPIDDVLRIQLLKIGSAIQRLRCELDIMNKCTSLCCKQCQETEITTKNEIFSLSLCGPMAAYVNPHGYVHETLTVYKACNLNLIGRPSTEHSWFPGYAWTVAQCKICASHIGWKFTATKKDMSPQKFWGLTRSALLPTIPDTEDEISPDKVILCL
Kind of test: log2 fold change of degron read counts, EGFP-low vs EGFP+ sorted cells (limma voom), compound-induced degradation; higher = more compound-induced degradation of the degron-EGFP fusion; degrons are variants of IKZF1/3 zinc finger 2; compound dose not given here. To be noted: Jurkat, 18 h.

Setting [1] is: compound: compound 19 (5-tert-butyl-thalidomide).
Setting [2] is: compound: compound 22 (5-morpholino-thalidomide).
Setting [3] is: compound: compound 33 (diphenyl IMiD analogue).

The full ranking holds about 8,300 sequences; the median of “log2 fold change of degron read counts, EGFP-low vs EGFP+ sorted cells (limma voom), compound-induced degradation” is about -1.1, and the highest 2% start at about 3.2. This excerpt belongs to a sample that is enriched for the highest values.
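Note: pooled lentiviral library of zinc finger degron-EGFP fusions in mCherry-positive Jurkat cells, FACS-sorted after compound exposure, with degron abundance counted by next-generation sequencing.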

In the case of FHCPQCGAWFTQKGNLLRHIKL [46F_47H_49P_50Q_52G_53A_54W_55F_67L_, Q9UKT9], the “log2 fold change of degron read counts” value under setting [1] was -1.82, the “log2 fold change of degron read counts” value under setting [2] is -2.04, the “log2 fold change of degron read counts” value under setting [3] is -1.61 and the “log2 fold change of degron read counts” value (compound: thalidomide) is -2.14.

Regarding FLCDICGAEFTQKGNLLRHIKL [46F_47L_49D_50I_52G_53A_54E_55F_67L_, Q9UKT9], the “log2 fold change of degron read counts” value by setting is: under setting [1], -0.631; under setting [2], -2.41; under setting [3], -1.1; (compound: thalidomide) -0.617.

With FDCDQCGAYFTQKGNLLRHIKL [46F_47D_49D_50Q_52G_53A_54Y_55F_67L_, Q9UKT9], the “log2 fold change of degron read counts” value runs as follows: under setting [1], -2.22; under setting [2], -2.78; under setting [3], -2.57; (compound: thalidomide) -2.51.

With FACPICGANFTQKGNLLRHIKL [46F_47A_49P_50I_52G_53A_54N_55F_67L_, Q9UKT9], the “log2 fold change of degron read counts” value by setting is: under setting [1], 3.04; under setting [2], 1.85; under setting [3], 1.61; (compound: thalidomide) 1.07.

Consider FWCPICGANFTQKGNLLRHIKL [46F_47W_49P_50I_52G_53A_54N_55F_67L_, Q9UKT9], for which the “log2 fold change of degron read counts” value under setting [1] turned out to be 2.99, the “log2 fold change of degron read counts” value under setting [2] was 3.64, the “log2 fold change of degron read counts” value under setting [3] worked out at 1.91 and the “log2 fold change of degron read counts” value (compound: thalidomide) is 1.51.

Take FICPICGANFTQKGNLLRHIKL [46F_47I_49P_50I_52G_53A_54N_55F_67L_, Q9UKT9]: the “log2 fold change of degron read counts” value runs as follows: under setting [1], -0.552; under setting [2], 2.74; under setting [3], 2.01; (compound: thalidomide) 2.63.

As to LTCEICGFGCTQKGNLLRHIKL [46L_47T_49E_50I_52G_53F_54G_55C_67L_, Q9UKT9], the “log2 fold change of degron read counts” value turned out to be 0.777 under setting [1], 1.03 under setting [2], 0.337 under setting [3] and 1.18 (compound: thalidomide).

Consider FHCPICGAYFTQKGNLLRHIKL [46F_47H_49P_50I_52G_53A_54Y_55F_67L_, Q9UKT9], for which the “log2 fold change of degron read counts” value is 2.3 under setting [1], 1.96 under setting [2], 1.93 under setting [3] and 0.872 (compound: thalidomide).

As to FNCNQCGHKFTQKGNLLRHIKL [46F_47N_49N_50Q_52G_53H_54K_55F_67L_, Q9UKT9], the “log2 fold change of degron read counts” value under setting [1] is -2.94, the “log2 fold change of degron read counts” value under setting [2] is -2.21, the “log2 fold change of degron read counts” value under setting [3] was -2.62 and the “log2 fold change of degron read counts” value (compound: thalidomide) was -2.32.

For the sequence FTCDVCGALFTQKGNLLRHIKL [46F_47T_49D_50V_52G_53A_54L_55F_67L_, Q9UKT9], the “log2 fold change of degron read counts” value runs as follows: under setting [1], -1.7; under setting [2], -2.19; under setting [3], -1.1; (compound: thalidomide) -1.72.

Take FTCPVCGAAFTQKGNLLRHIKL [46F_47T_49P_50V_52G_53A_54A_55F_67L_, Q9UKT9]: the “log2 fold change of degron read counts” value is, setting by setting: under setting [1], 2.3; under setting [2], 3.11; under setting [3], 2.78; (compound: thalidomide) 3.

Consider FTCNVCGAAFTQKGNLLRHIKL [46F_47T_49N_50V_52G_53A_54A_55F_67L_, Q9UKT9], for which the “log2 fold change of degron read counts” value by setting is: under setting [1], 0.179; under setting [2], 1.08; under setting [3], 1.44; (compound: thalidomide) 1.29.

Regarding FSCEVCGAAFTQKGNLLRHIKL [46F_47S_49E_50V_52G_53A_54A_55F_67L_, Q9UKT9], the “log2 fold change of degron read counts” value amounted to 3.6 under setting [1], 3.21 under setting [2], 2.57 under setting [3] and 2.01 (compound: thalidomide).

In the case of FKCEVCGAAFTQKGNLLRHIKL [46F_47K_49E_50V_52G_53A_54A_55F_67L_, Q9UKT9], the “log2 fold change of degron read counts” value reads like this: under setting [1], 2.13; under setting [2], -0.688; under setting [3], -1.68; (compound: thalidomide) 0.479.

In the case of FTCEVCGAAFTQKGNLLRHIKL [46F_47T_49E_50V_52G_53A_54A_55F_67L_, Q9UKT9], the “log2 fold change of degron read counts” value under setting [1] was 2.8, the “log2 fold change of degron read counts” value under setting [2] worked out at 3.24, the “log2 fold change of degron read counts” value under setting [3] came out at 2.06 and the “log2 fold change of degron read counts” value (compound: thalidomide) amounted to 3.05.

On to FDCEVCGAAFTQKGNLLRHIKL [46F_47D_49E_50V_52G_53A_54A_55F_67L_, Q9UKT9], for which the “log2 fold change of degron read counts” value runs as follows: under setting [1], 2.09; under setting [2], 0.14; under setting [3], 0.426; (compound: thalidomide) 1.14.

Consider LTCPICGFPCTQKGNLLRHIKL [46L_47T_49P_50I_52G_53F_54P_55C_67L_, Q9UKT9], for which the “log2 fold change of degron read counts” value under setting [1] stood at 0.155, the “log2 fold change of degron read counts” value under setting [2] worked out at 1.3, the “log2 fold change of degron read counts” value under setting [3] was 1.14 and the “log2 fold change of degron read counts” value (compound: thalidomide) stood at 1.64.

As to FDCPICGHEFTQKGNLLRHIKL [46F_47D_49P_50I_52G_53H_54E_55F_67L_, Q9UKT9], the “log2 fold change of degron read counts” value is -3 under setting [1], -2.96 under setting [2], -2.14 under setting [3] and -2.07 (compound: thalidomide).

Regarding FVCNQCGHVFTQKGNLLRHIKL [46F_47V_49N_50Q_52G_53H_54V_55F_67L_, Q9UKT9], the “log2 fold change of degron read counts” value reads like this: under setting [1], -2.66; under setting [2], -3.07; under setting [3], -2.27; (compound: thalidomide) -2.93.

For the sequence FMCEICGRFFTQKGNLLRHIKL [46F_47M_49E_50I_52G_53R_54F_55F_67L_, Q9UKT9], the “log2 fold change of degron read counts” value under setting [1] is -2.5, the “log2 fold change of degron read counts” value under setting [2] was -2.11, the “log2 fold change of degron read counts” value under setting [3] is -1 and the “log2 fold change of degron read counts” value (compound: thalidomide) is -1.98.

As for FSCDVCGAMFTQKGNLLRHIKL [46F_47S_49D_50V_52G_53A_54M_55F_67L_, Q9UKT9], the “log2 fold change of degron read counts” value reads like this: under setting [1], 0.106; under setting [2], -0.592; under setting [3], -0.74; (compound: thalidomide) -1.71.

FMCDICGAAFTQKGNLLRHIKL [46F_47M_49D_50I_52G_53A_54A_55F_67L_, Q9UKT9]: the “log2 fold change of degron read counts” value is, setting by setting: under setting [1], 0.96; under setting [2], 1.45; under setting [3], 2.6; (compound: thalidomide) 0.343.

In the case of FCCDICGAAFTQKGNLLRHIKL [46F_47C_49D_50I_52G_53A_54A_55F_67L_, Q9UKT9], the “log2 fold change of degron read counts” value under setting [1] was found to be 2.88, the “log2 fold change of degron read counts” value under setting [2] is 2.17, the “log2 fold change of degron read counts” value under setting [3] worked out at 0.975 and the “log2 fold change of degron read counts” value (compound: thalidomide) stood at 0.534.

As for FICDICGAAFTQKGNLLRHIKL [46F_47I_49D_50I_52G_53A_54A_55F_67L_, Q9UKT9], the “log2 fold change of degron read counts” value is, setting by setting: under setting [1], -0.22; under setting [2], 2.29; under setting [3], 1.39; (compound: thalidomide) 1.5.

Consider FACDICGAAFTQKGNLLRHIKL [46F_47A_49D_50I_52G_53A_54A_55F_67L_, Q9UKT9], for which the “log2 fold change of degron read counts” value is 3.42 under setting [1], 2.04 under setting [2], -0.474 under setting [3] and -0.517 (compound: thalidomide).

With FWCDICGAAFTQKGNLLRHIKL [46F_47W_49D_50I_52G_53A_54A_55F_67L_, Q9UKT9], the “log2 fold change of degron read counts” value was 3.12 under setting [1], 3.67 under setting [2], 1.49 under setting [3] and -0.516 (compound: thalidomide).

Turning to FQCDICGAAFTQKGNLLRHIKL [46F_47Q_49D_50I_52G_53A_54A_55F_67L_, Q9UKT9], the “log2 fold change of degron read counts” value under setting [1] came out at 1.74, the “log2 fold change of degron read counts” value under setting [2] amounted to 2.51, the “log2 fold change of degron read counts” value under setting [3] came to 0.983 and the “log2 fold change of degron read counts” value (compound: thalidomide) came out at 3.01.

Consider FVCDICGAAFTQKGNLLRHIKL [46F_47V_49D_50I_52G_53A_54A_55F_67L_, Q9UKT9], for which the “log2 fold change of degron read counts” value under setting [1] was 0.447, the “log2 fold change of degron read counts” value under setting [2] turned out to be 2.48, the “log2 fold change of degron read counts” value under setting [3] amounted to 1.33 and the “log2 fold change of degron read counts” value (compound: thalidomide) was 1.87.

As to FRCDICGAAFTQKGNLLRHIKL [46F_47R_49D_50I_52G_53A_54A_55F_67L_, Q9UKT9], the “log2 fold change of degron read counts” value is, setting by setting: under setting [1], 1.51; under setting [2], 1.47; under setting [3], 2.34; (compound: thalidomide) 1.21.

Take FYCDICGAAFTQKGNLLRHIKL [46F_47Y_49D_50I_52G_53A_54A_55F_67L_, Q9UKT9]: the “log2 fold change of degron read counts” value was 3.37 under setting [1], 3.23 under setting [2], 2.4 under setting [3] and -0.554 (compound: thalidomide).
